Results on 20 molecules are retold here after PubChem BioAssay AID602261 (Sanford-Burnham Center for Chemical Genomics, 2012).

About 2,400 (0.67%) of roughly 360,000 compounds were called active.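 How the source made its calls: active means compounds whose normalised, plate-corrected inhibition of enzyme fluorescence in the single-dose primary screen is 50% or more; inactive means the rest.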 The list comes from a sample in which actives are over-represented; it also holds similar structures and randomly drawn compounds.

The target in this assay is Fatty acid synthase (Homo sapiens) (UniProt P49327). Put plainly: inhibition of human FAS-TE enzyme activity – biochemical, fluorescence intensity, uHTS, primary screen (AID 602261).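 Further: 0% = DMSO with enzyme and 100% = substrate without enzyme.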 Conditions: recombinant FAS-TE, OMFH fluorogenic substrate, fluorescence endpoint; at 15 µM; active compounds read high.
Fatty acid synthase (Homo sapiens), sequence (P49327 whole entry, looked up): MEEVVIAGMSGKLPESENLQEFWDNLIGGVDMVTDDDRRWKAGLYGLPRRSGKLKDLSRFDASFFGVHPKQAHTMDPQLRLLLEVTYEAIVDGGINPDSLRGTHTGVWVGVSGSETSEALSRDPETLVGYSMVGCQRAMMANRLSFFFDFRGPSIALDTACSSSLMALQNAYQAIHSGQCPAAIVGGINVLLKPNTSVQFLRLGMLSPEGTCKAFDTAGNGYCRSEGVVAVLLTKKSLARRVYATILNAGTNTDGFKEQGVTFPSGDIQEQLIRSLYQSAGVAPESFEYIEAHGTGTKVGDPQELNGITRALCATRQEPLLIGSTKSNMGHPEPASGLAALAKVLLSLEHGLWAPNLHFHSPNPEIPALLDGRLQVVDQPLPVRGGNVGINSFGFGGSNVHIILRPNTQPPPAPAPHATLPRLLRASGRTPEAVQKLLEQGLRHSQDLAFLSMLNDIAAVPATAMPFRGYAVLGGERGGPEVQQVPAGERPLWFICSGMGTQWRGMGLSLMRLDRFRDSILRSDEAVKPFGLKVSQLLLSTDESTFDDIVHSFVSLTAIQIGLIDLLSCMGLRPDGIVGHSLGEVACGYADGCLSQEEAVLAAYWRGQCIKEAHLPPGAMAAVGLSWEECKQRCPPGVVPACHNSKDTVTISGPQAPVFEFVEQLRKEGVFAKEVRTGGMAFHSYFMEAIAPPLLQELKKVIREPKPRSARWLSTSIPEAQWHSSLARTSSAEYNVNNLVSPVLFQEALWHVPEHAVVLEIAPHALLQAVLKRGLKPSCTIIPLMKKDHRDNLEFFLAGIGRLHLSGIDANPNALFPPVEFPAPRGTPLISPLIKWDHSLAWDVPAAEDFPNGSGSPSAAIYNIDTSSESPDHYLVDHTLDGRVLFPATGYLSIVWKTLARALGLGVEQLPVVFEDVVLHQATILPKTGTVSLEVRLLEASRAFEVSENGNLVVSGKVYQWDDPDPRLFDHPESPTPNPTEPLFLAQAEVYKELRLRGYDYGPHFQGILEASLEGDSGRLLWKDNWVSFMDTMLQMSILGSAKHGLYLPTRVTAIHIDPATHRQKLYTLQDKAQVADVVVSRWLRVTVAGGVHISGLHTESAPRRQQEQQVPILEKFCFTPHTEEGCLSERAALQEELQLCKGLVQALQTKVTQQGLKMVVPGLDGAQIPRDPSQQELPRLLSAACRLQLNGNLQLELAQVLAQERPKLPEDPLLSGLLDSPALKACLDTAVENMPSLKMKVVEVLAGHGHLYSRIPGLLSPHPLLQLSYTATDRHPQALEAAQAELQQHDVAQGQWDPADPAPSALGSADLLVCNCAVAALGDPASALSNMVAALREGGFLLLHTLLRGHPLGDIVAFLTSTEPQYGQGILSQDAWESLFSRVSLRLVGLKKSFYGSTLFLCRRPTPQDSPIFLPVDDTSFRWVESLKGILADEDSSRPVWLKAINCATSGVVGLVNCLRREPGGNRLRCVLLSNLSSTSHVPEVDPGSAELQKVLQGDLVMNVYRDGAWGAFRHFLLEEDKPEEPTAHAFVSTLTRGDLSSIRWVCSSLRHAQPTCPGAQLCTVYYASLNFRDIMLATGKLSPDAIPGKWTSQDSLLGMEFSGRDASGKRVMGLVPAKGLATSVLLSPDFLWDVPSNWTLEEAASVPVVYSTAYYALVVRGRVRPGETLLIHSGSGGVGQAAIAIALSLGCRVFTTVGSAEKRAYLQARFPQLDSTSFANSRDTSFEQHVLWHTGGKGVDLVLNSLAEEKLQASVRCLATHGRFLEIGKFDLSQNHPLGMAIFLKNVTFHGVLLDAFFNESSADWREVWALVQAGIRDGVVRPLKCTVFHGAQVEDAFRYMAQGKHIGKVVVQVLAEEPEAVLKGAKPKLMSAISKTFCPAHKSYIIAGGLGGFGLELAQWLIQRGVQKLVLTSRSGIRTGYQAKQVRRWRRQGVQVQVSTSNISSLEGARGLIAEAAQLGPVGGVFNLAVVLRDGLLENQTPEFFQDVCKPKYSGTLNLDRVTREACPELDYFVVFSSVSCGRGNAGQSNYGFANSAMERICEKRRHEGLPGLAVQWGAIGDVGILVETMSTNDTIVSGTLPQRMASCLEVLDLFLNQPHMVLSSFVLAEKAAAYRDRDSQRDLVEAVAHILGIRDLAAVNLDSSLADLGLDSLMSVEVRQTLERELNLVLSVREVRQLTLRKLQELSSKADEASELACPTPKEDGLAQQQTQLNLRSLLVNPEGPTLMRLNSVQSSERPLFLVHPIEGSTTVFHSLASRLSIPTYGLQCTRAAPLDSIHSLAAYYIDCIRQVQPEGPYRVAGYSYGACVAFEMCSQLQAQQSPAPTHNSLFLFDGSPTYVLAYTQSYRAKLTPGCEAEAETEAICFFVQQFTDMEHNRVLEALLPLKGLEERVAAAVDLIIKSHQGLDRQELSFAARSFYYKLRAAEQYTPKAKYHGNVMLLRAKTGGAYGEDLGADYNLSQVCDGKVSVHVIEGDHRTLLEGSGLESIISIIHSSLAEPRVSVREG
A word on the inhibition: it is the drop in the measured response relative to a control, in per cent. For `COc1cccc(C(c2nnnn2-c2ccc3c(c2)OCCO3)N2CCC3(CC2)C(=O)NCN3c2ccccc2)c1OC` (stereo not given), the inhibition is 62% (active).
`O=C1C2(Cl)C3(Cl)C4(Cl)C(Cl)(Cl)C5(Cl)C3(Cl)C1(Cl)C5(Cl)C24Cl` (stereo not given): the inhibition is 72.1% (active).
Turning to `COc1ccc(-n2nnnc2C(c2cccc3ccccc23)N2CCC(n3c(=O)[nH]c4ccccc43)CC2)cc1` (stereo not given), the inhibition is 87.1% (active).
The same measure for `CC(C)Oc1cccc(C(=O)C2CCCN(C3CCOCC3)C2)c1` (stereo not given): -0.1% (inactive); for `CN(C)CC1CCCCC1OC(=O)c1ccc(Cl)c(Cl)c1` (stereo not given): -3.1% (inactive); for `O=c1[nH]c2ccccc2n1C1CCN(C(c2ccccc2)c2nnnn2Cc2ccccc2)CC1` (stereo not given): 18.3% (inactive).
`O=C(NC1CCCCC1)N1Cc2cc(N3CCCCC3)ccc2-n2nncc2C1`: the inhibition is -2.8% (inactive).
`COC(=O)C1=C(c2ccc3ccccc3c2)C[C@@H]2CC[C@H]1N2C(=O)NCCO`: the inhibition was -1.8% (inactive).
The result for `CCOC(=O)[C@]12Cc3ccccc3[C@H]1N(C1CCCCC1)C(=O)c1cc(OC)ccc12` reads 67.5% (active); that for `O=c1[nH]c2ccccc2n1C1CCN(C(c2ccnc3ccccc23)c2nnnn2Cc2ccccc2)CC1` (stereo not given), 5.1% (inactive).
For `CC(=O)c1ccc(OC(NC(=O)Cc2ccccc2)C(Cl)(Cl)Cl)cc1` (stereo not given), the inhibition was 11.2% (inactive).
In the case of `O=C(O)CCn1cc(C=C2C(=O)NC(=S)NC2=O)c(-c2cccc(Br)c2)n1`, the inhibition is -3.4% (inactive).
Turning to `CCCCCCCCCCCCn1ccc(=N)cc1`, the inhibition was -0.8% (inactive).
Take `c1cncc(CNCCc2c[nH]c3ccccc23)c1`: the inhibition was 5.2% (inactive).
Regarding `CCOC(=O)[C@]12Cc3cc(OC)ccc3[C@H]1N(C(C)C)C(=O)c1ccccc12`, the inhibition is 36.7% (inactive).
As to `Cc1ccc(-c2cc(C(=O)N3CCC4(CC3)OCCO4)no2)cc1`, the inhibition is 1.5% (inactive).
The result for `COc1ccc2c(c1O)-c1cccc3c1[C@@H](C2)N(C)CC3` reads -2.4% (inactive); that for `CCOC(=O)C(O)(c1ccc(N=Cc2ccccc2O)c(C)c1)C(F)(F)F` (stereo not given), -4.3% (inactive); that for `CCOc1ccc(CN(CCCl)CCCl)cc1C(=O)OC`, -5.1% (inactive).
On to `O=C1NCN(c2ccccc2)C12CCN(C(c1cccs1)c1nnnn1C1CCCCC1)CC2` (stereo not given), for which the inhibition is 14.5% (inactive).
